NTR1 agonist: agonists of human neurotensin receptor NTR1; P30989; activation, % at 20 µM; NTR1-U2OS beta-arrestin-GFP spot imaging, agonist mode; actives 0.17% (n = 330,000);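 active means activation at or above 40% of the spot to cytoplasm intensity ratio, with at least 20 cells analyzed; inconclusive means wells under 20 cells, flagged as cytotoxic or low count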;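 further: 0% = DMSO without peptide and 100% = 100 nM NTR1 peptide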
Target sequence (P30989 whole entry, looked up): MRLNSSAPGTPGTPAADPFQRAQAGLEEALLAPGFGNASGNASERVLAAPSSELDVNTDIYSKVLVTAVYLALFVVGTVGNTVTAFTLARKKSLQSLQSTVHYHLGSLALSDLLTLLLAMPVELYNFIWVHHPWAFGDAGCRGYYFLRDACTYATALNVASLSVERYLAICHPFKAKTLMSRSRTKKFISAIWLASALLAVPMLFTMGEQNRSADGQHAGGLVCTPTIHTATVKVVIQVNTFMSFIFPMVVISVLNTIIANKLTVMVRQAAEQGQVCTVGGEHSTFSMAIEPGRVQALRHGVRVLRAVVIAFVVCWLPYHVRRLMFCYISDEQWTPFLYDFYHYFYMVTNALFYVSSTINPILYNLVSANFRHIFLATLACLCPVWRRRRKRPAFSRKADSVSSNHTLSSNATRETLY
AHR activator: human AHR activation | AHR-responsive luciferase reporter cells, luminescence | activation, % at 5 µM | actives 2.5% (n = 320,000) | AID 2796; in the data active means activation above about 47%;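 further: 0% = vehicle wells and 100% = reference agonist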
Cardio protect: protects H9c2 cardiomyocytes from peroxide injury; actives 0.63% (n = 360,000); protection from H2O2 cell death, % at 20 µM; H2O2 injury protection, ATPLite, 2 h; AID 588492;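 active means compounds giving at least 50% protection of heart cells from peroxide-induced death in the single-dose screen, raw or plate-pattern-corrected value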;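 further: 0% = DMSO wells with peroxide and 100% = DMSO wells without peroxide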
AI-2 QS modul: modulates the Vibrio harveyi AI-2 quorum sensing system. actives 0.4% (n = 300,000). Vibrio harveyi JMH597 AI-2 luminescence/OD600 ratio, 9 h; stronger effect = lower value; strain lacks LuxN and CqsS sensors; 0 = neutral-control median. activity change, % at 7.5 µM; in the data active means activity change below about -75%, passing the limit was not always enough; inconclusive means no clear call, values can overlap the other calls;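 further: luminescence divided by OD600 gain over 9 h not by final OD600 alone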
SUMO Mot1 rescue: blocks SUMOylation pathway, rescuing yeast Mot1-301 growth; S. cerevisiae Mot1-301 growth rescue, ATP luminescence, 38.5C; percent above DMSO median, 100 means doubled; growth rescue, % at 18.8 µM; actives 1% (n = 320,000); AID 2716;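 active means every valid replicate shows activation above 250% relative to neutral control wells; inactive means the rest, any valid replicate at or below 250%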;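 further: OY570 slx delta 5 strain wells were the positive control but not used for scaling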
GRIN3A LBD mod: modulates the human NR3A ligand-binding domain. NR3A LBD differential scanning fluorimetry, Tm shift; 0% = protein alone, 100% = glycine-bound protein. actives 2.5% (n = 340,000). Tm shift relative to glycine control, % at 25 µM;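 active means melting temperature shift of at least 10% of the positive control shift, at one fixed dose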
* = called active by the depositor; ? = inconclusive; / = not tested or not shown. Most compounds without a hit are left out; they make up all but 6.2% or so of the library.

SMILES	NTR1 agonist	AHR activator	Cardio protect	AI-2 QS modul	SUMO Mot1 rescue	GRIN3A LBD mod
Cc1ccccc1CN1CCC(n2nccc2NC(=O)CCCc2ccccc2)CC1	0.7	-0.3	-4.0	26.7	7.1	-1.1
FC(F)Sc1ccc(N=C2NN=C(c3ccc4c(c3)OCCO4)CS2)cc1	-0.1	4.4	-6.5	6.3	329.9	14.8*
O=C(/C=C/c1c(Cl)cccc1Cl)NCc1ccco1	-0.4	-3.9	-4.6	13.5	-12.7	-0.4
CC(C)(C)NC(=O)c1ccccc1NC(=O)c1ccc2c(c1)OCO2	-0.2	67.6*	0.8	16.2	8.4	-1.4
CCn1ncc(/C=C2/SC(=S)NC2=O)c1C	0.2	1.6	-4.6	-31.4	-2.3	11.8*
CC(C)Cn1c(-c2cccs2)nc2nc3ccccc3nc21	0.3	51.6*	12.8	33.5	-11.6	-0.1
O=C(Nc1cccc(NC(=O)c2cccs2)c1)c1ccc(Br)cc1	2.6	12.5	-5.1	-1.5	5.0	12.9*
NC(=O)c1ccccc1N=Cc1ccccn1	0.5	3.9	78.0*	21.1	1.1	1.1
O=c1c(O)c(-c2cccs2)oc2ccccc12	-1.2	0.9	30.0	25.8	-8.3	0.6
COc1ccc(C(=O)N/N=C(\C)CC(=O)Nc2cccc(C(F)(F)F)c2)cc1	-2.0	5.0	3.7	10.9	-12.9	-1.3
Cc1cccc[n+]1CC(=O)c1ccc(NC(=O)c2ccccc2)cc1	-0.4	-0.4	2.7	11.8	316.5*	0.5
c1ccc2c(c1)CCCN2c1nc2ccccc2n2cnnc12	22.8	21.5	53.8*	16.5	-1.9	-1.3
Cc1cc(Cl)ccc1OC(C)C(=O)Nc1ccc(S(=O)(=O)Nc2cnc3ccccc3n2)cc1 (stereo not drawn)	-0.1	4.2	-15.6	77.9	0.6	13.6*
O=C(NNC(=O)C1CCN(S(=O)(=O)c2ccc(Cl)cc2)CC1)c1ccc(S(=O)(=O)N2CCCCC2)cc1	2.0	0.9	-8.4	21.1	-15.5	22.4*
O=C(COC(=O)Cn1cnc2ccccc21)Nc1cc(S(=O)(=O)N2CCOCC2)ccc1Cl	-1.1	-2.2	1.6	13.0	5.7	1.3
Cc1ccc(N2CCN(S(=O)(=O)c3nnc(NC(=O)c4ccccc4)s3)CC2)cc1	10.5	4.0	-24.1	20.0	139.4	10.0*
O=C(O)c1cccc(S(=O)(=O)Nc2ccc3c(c2)CCC3)c1	0.9	/	4.6	29.9	86.3	0.3
CCOC(=O)c1c(Nc2ccccc2OCCOC)n[nH]c1C	2.7	48.2*	2.5	20.2	6.6	-1.1
COc1ccc(CCNC(=O)c2[nH]c(C)c(C(C)=O)c2C)cc1OC	14.8	74.2*	-1.6	43.0	1.3	-0.4
C=CCN=C1S/C(=C\N(C)C)C(=O)N1S(=O)(=O)c1ccc(C)cc1	1.4	-0.4	-3.5	/	10.4	12.0*
CCCn1c(N)c(N(CCOC)C(=O)c2cc(S(=O)(=O)N3CCCCCC3)ccc2OC)c(=O)[nH]c1=O	-1.0	-1.8	5.4	19.6	313.0	-3.0
CCc1nc2oc3ccccc3c(=O)c2c(=O)n1-c1ccc(C)cc1	0.1	64.0*	-1.2	30.9	8.0	-1.0
O=C(N/N=C/c1ccccc1Cl)c1ccncc1	1.3	3.7	6.7	20.3	-12.1	0.0
O=C(NC(=S)Nc1ccccc1C(=O)O)c1cncc(Br)c1	2.0	2.1	-0.6	-1.5	-0.9	1.6
CC(C)NC(=O)C1CCCN(S(=O)(=O)c2cccs2)C1 (stereo not drawn)	-1.1	-0.6	-1.4	4.5	7.0	10.8*
SMILES	NTR1 agonist	AHR activator	Cardio protect	AI-2 QS modul	SUMO Mot1 rescue	GRIN3A LBD mod
Cc1cc(N/N=C/c2cccc(F)c2)nc(NCc2ccccc2)n1	23.6	16.6	-13.5	21.4	-0.2	15.0*
Cc1noc(NS(=O)(=O)c2ccc(NC(=O)c3cc(F)c(F)c(F)c3F)cc2)c1C	1.5	/	0.2	/	/	91.8*
COc1ccc(C(=O)Nc2nnc(SCC(=O)Nc3ccc(NC(C)=O)cc3)s2)c(OC)c1	0.3	-6.6	-5.4	16.7	-8.0	20.4*
CC(C)CCNC(=O)CN(Cc1ccccc1)C(=O)CCC(=O)Nc1ccccn1	0.4	-1.5	7.6	/	55.4	-3.7
COc1ccc(OCC(=O)Nc2ccc(N3CCCCC3)cc2)cc1	5.1	3.3	-6.1	9.4	30.9	18.6*
C[C@H](NC(=O)c1ncn2c1C(=O)N[C@@H](C)C2)C(=O)OC(C)(C)C	/	/	-5.0	/	/	/
CNc1nc(NC)c2cn[nH]c2n1	/	/	3.8	/	/	0.5
COc1ccc(Br)cc1Cn1nnc(C(=O)Nc2ccc3c(c2)OCCO3)c1N	1.3	60.0*	5.7	4.3	/	-5.4
Cn1c(-c2nnn(-c3ccc(F)cc3)n2)cc2ccccc21	3.1	68.7*	/	12.8	150.0	/
Nc1ccc2nc(-c3cccc(-c4nc5ccc(N)cc5[nH]4)c3)[nH]c2c1	-0.1	6.9	4.2	10.3	13.6	/
COc1ccc2c(c1)c1nnc(SCC(=O)NC3CC3)nc1n2C	-0.9	72.0*	-2.3	33.4	3.0	-0.9
O=c1cc(CN2CCN(c3ccccc3)CC2)c2ccccc2o1	/	/	-2.1	/	/	/
Brc1ccccc1-n1nnc(-c2cnc3ccccc3c2)n1	10.2	54.1*	-9.5	-38.9	-2.0	-31.3
COC(=O)c1ccc(NC(=O)CNc2ccccc2)cc1	-0.8	1.1	-0.9	-14.7	11.0	41.9*
NNC(=O)c1cc2ccccc2cc1O	-0.5	9.1	64.8*	16.3	0.5	0.2
CC(=O)N(/N=C1\Sc2ccccc2C1=O)c1cccc(C)c1	-0.9	76.5*	-18.4	8.3	9.2	-7.9
CCc1cc(-c2nnn(CCC3COCCO3)c2CC)ccc1-c1cn(Cc2ccccc2)nn1 (stereo not drawn)	/	/	-19.6	/	/	/
CN(C)c1ccc(C2C3CCCc4ccccc4C3=NN2C)cc1 (stereo not drawn)	2.5	60.6*	-13.2	53.5	4.9	1.0
C/C(=N\NC(=O)c1csc(C)c1C)c1ccc(C)s1	1.5	6.0	0.7	5.2	-1.9	14.8*
COc1ccc2[nH]c(=O)c(CN(c3ccccc3OC)S(=O)(=O)c3ccccc3)cc2c1	1.7	33.8	67.6*	1.0	6.1	4.1
COc1ccc(CCNC(=O)C(=O)NCC2CCCN2S(=O)(=O)c2ccccc2)cc1OC (stereo not drawn)	0.4	2.9	73.5*	-1.9	180.7	0.8
C=CCN1CCN(C(=O)c2cc3c(s2)CCC(CC)C3)CC1 (stereo not drawn)	1.1	-0.3	2.9	5.8	23.5	-0.7

Screens as filed in PubChem BioAssay.
